Results reported in PubChem BioAssay AID2330 (Broad Institute, 2010).
Screen size: about 37,000 compounds; about 2,800 (7.6%) were called active. About 1% were inconclusive and are not listed. The entries come from a sample that favours actives as a whole. Unmarked numbers belong to inactive results. Rule as the data show it: active = inhibition above about 80%; inconclusive = no clear call, values can overlap the other calls; inactive = below that.

Assay: NOMO-1 AML cell viability reduction, primary screen, STK33 inhibitor project, CellTiter-Glo luminescence (AID 2330)
Conditions: NOMO-1 AML viability, 72 h, hits give high values, concentration not given here

SMILES	inhibition
CCCN(C/C=C/I)C1CCc2ccc(O)cc2C1 (stereo not given)	31.2%
C[C@H]1CCC/C=C/C2C[C@H](O)C[C@H]2[C@H](O)/C=C\C(=O)O1 (stereo not given in full)	122% (active)
C=CC(C)(C)c1cc2cc3c(cc2oc1=O)O[C@H](C(C)(C)O)C3	45.2%
COC1=CC23CCN(C)[C@H](Cc4cc(OC)c(OC)cc42)C3=CC1=O	24.6%
CCCCC/C=C\C/C=C\C/C=C\C/C=C\CCCCCC(=O)NCCO	10.8%
C[C@H]1O[C@@H](O[C@H]2CC[C@]3(CO)C4CC[C@]5(C)[C@@H](C6=CC(=O)OC6)CC[C@]5(O)[C@@H]4CC[C@H]3C2)[C@H](O)[C@H](O)[C@@H]1O[C@@H]1O[C@H](CO)[C@@H](O)[C@H](O)[C@H]1O (stereo not given in full)	119% (active)
COC1=C[C@@H]2[C@@H]3Cc4ccc(OC)c(O)c4[C@]2(CCN3C)CC1=O	-7.75%
COc1c(C(C)C)cc2c(c1O)[C@@]1(C(=O)O)CCCC(C)(C)C1CC2 (stereo not given in full)	16%
COc1ccc(CNCc2nc3ccccc3c(=O)n2-c2ccc(F)cc2)cc1	23.8%
CC(C)c1ccc2c(c1O)CC[C@H]1C3=C(CC[C@]21C)C(=O)OC3	24.4%
c1ccc2c(c1)[I+]c1ccccc1-2	141% (active)
COc1ccccc1N1C(=O)NC(=O)C(CCc2ccncc2)(Cc2cccc3ccccc23)C1=O (stereo not given)	32.3%
CC(C)Nc1nc(Cl)nc(NC(C)C)n1	8.29%
Cc1cc(OCc2cc(C(=O)O)oc2C)c2c3c(c(=O)oc2c1)CCCC3	0.325%
O=C(c1ccccc1)C12CN3CN(CN(C3)C1)C2	-14.9%
O=C(Nc1ccc2c(C(F)(F)F)cc(=O)oc2c1)c1nc2ncccn2n1	7.98%
Cc1ncsc1CCCl	11.2%
CCCCn1c(C)c(C(C)=O)c2c(OCC(=O)O)c(Cl)c(Cl)c(Cl)c21	-7.33%
CCCCCCCCCCCCCC(=O)O[C@@H]1[C@@H](C)[C@@]2(O)[C@@H](C=C(CO)C[C@]3(O)C(=O)C(C)=C[C@@H]23)[C@@H]2C(C)(C)[C@]12OC(C)=O	98.2% (active)
COc1ccc2[nH]cc(CCNCc3ccc(Br)cc3)c2c1	48.6%
